According to PubChem BioAssay (NCATS):
Inconclusive results are not listed. A call without a number means that no potency is given here. Unmarked numbers belong to inactive results. Active and inactive are the calls of the source. Unless noted, calls follow the shape of the dose curve; as a rule, active = well fitted curve in the direction sought with a large enough effect; inconclusive = small, poorly fitted or top-dose-only effect, or another doubt; inactive = no such curve, though single readings can be large; an effect the other way counts as inactive or inconclusive.

Tests used:
[1] = target: Aldehyde dehydrogenase, mitochondrial (Homo sapiens) (UniProt P05091); assay: qHTS for Inhibitors of the Aldehyde Dehydrogenase Family (ALDH2) Confirmatory screens (AID 2061303; active = well fitted inhibition curve with a large enough effect; title and protocol of this record describe different tests; also: nearly all actives have a fitted effect of over 45% in size; also: potency is read from the fitted curve at half-maximal effect)
[2] = qHTS for Inhibitors of the Aldehyde Dehydrogenase Family (ALDH1A2, ALDH1A3, ALDH2, ALDH3A1) (AID 2061307); also: nearly all actives have a fitted effect of over 50% in size; as to potency: test system not described further here; potency is read from the fitted curve at half-maximal effect
[3] = target: Aldehyde dehydrogenase, mitochondrial (Homo sapiens) (UniProt P05091); assay: qHTS for Inhibitors of the Aldehyde Dehydrogenase Family (ALDH2) Primary screen (AID 2061308); also: nearly all actives have a fitted effect of over 55% in size; also: potency is read from the fitted curve at half-maximal effect
[4] = target: Retinal dehydrogenase 2 (Homo sapiens) (UniProt O94788); assay: qHTS for Inhibitors of the Aldehyde Dehydrogenase Family (ALDH1A2) Confirmation screens (AID 2061314); also: nearly all actives have a fitted effect of over 65% in size; also: potency is read from the fitted curve at half-maximal effect
[5] = target: Retinaldehyde dehydrogenase 3 (Homo sapiens) (UniProt P47895); assay: qHTS for Inhibitors of the Aldehyde Dehydrogenase Family (ALDH1A3) Primary screen (AID 2061315)
[6] = target: Retinaldehyde dehydrogenase 3 (Homo sapiens) (UniProt P47895); assay: qHTS for Inhibitors of the Aldehyde Dehydrogenase Family (ALDH1A3) Confirmatory screens (AID 2061311); also: nearly all actives have a fitted effect of over 60% in size; also: potency is read from the fitted curve at half-maximal effect
[7] = target: Aldehyde dehydrogenase 1A1 (Homo sapiens) (UniProt P00352); assay: qHTS for Inhibitors of the Aldehyde Dehydrogenase Family (ALDH1A1) Confirmatory screens (AID 2061316); also: nearly all actives have a fitted effect of over 65% in size; also: potency is read from the fitted curve at half-maximal effect
[8] = target: Aldehyde dehydrogenase, mitochondrial (Homo sapiens) (UniProt P05091); assay: qHTS for Inhibitors of the Aldehyde Dehydrogenase Family (ALDH2) Validation screens (AID 2061302; active = well fitted inhibition curve with a large enough effect; title and protocol of this record describe different tests)
[9] = target: Retinaldehyde dehydrogenase 3 (Homo sapiens) (UniProt P47895); assay: qHTS for Inhibitors of the Aldehyde Dehydrogenase Family (ALDH1A3) Validation screen (AID 2061312); also: nearly all actives have a fitted effect of over 45% in size
[10] = BET inhibitor-based combinations targeting novel dependencies in MECOM-rearranged (r) AML: SET-2 cell line (AID 2202231); details: SET-2 AML cells viability, CellTiter-Glo luminescence, 48 h; viability: active compounds read low, series mostly up to about 46 µM; also: nearly all actives have a fitted effect of over 35% in size
Outline: (§1)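 Each compound was tested at eleven concentrations on cells seeded at 500/well. After two days' incubation, ATP-based luminescence reported viability; responses relative to DMSO and blank wells yielded AUC and cell-line-centred Z-AUC.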

[11] = BET inhibitor-based combinations targeting novel dependencies in MECOM-rearranged (r) AML: OCI-AML3 cell line (AID 2202232); details: Potency: OCI-AML3 viability; also: series mostly up to about 46 µM; nearly all actives have a fitted effect of over 35% in size
Outline: as §1

[12] = BET inhibitor-based combinations targeting novel dependencies in MECOM-rearranged (r) AML: HNT-34 cell line (AID 2202234); also: nearly all actives have a fitted effect of over 35% in size
Outline: (§2)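 First, 500 cells per well were seeded; next, drugs were pinned as 11-point doses; then plates sat 48 hr in the incubator; finally CellTiter-Glo was added and luminescence read, with AUC and Z-AUC computed.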

[13] = BET inhibitor-based combinations targeting novel dependencies in MECOM-rearranged (r) AML: UCSD-AML1 cell line (AID 2202235); also: series mostly up to about 46 µM; nearly all actives have a fitted effect of over 40% in size
Outline: as §2

[14] = BET inhibitor-based combinations targeting novel dependencies in MECOM-rearranged (r) AML: AML-191 cell line (AID 2202236; also: nearly all actives have a fitted effect of over 35% in size)
Outline: as §1

[15] = BET inhibitor-based combinations targeting novel dependencies in MECOM-rearranged (r) AML: AML-194 cell line (AID 2202237; also: nearly all actives have a fitted effect of over 40% in size)
Outline: as §1

Q: With `CN(Cc1ccccc1)C[C@H]1CN2CC[C@H]1C[C@@H]2CNC(=O)c1ccc(C(F)(F)F)cc1` as the molecule, how does the Potency [1] read?
A: Its Potency is “inactive”.

Q: For `CCOc1ccc(CCNC(=O)c2cc3ncccc3n2Cc2cccc(C)n2)cc1OCC`, which Potency [1] is on record?
A: Its Potency is “inactive”.

Q: And the Potency [2]?
A: Its Potency is “inactive”.

Q: What about the Potency [3] of the same molecule?
A: The Potency was “inactive”.

Q: What about the Potency [4] of the same molecule?
A: The Potency was “inactive”.

Q: What about the Potency [5] of the same molecule?
A: The Potency was “inactive”.

Q: For `Cc1cccc(C)c1OP(=O)(OCc1c(-c2ccccc2)no[n+]1[O-])Oc1c(C)cccc1C`, which Potency [1] is on record?
A: The Potency was 1.12 µM (active).

Q: And the Potency [2]?
A: Its Potency is 5.04 µM (active).

Q: And the Potency [6]?
A: The Potency was 12.7 µM (active).

Q: What about the Potency [4] of the same molecule?
A: The Potency was 12.7 µM (active).

Q: And the Potency [5]?
A: The Potency was “inactive”.

Q: For `CO[C@@H]1C[C@H](O[C@H]2CC[C@]3(C)C4CC[C@]5(C)[C@@H](C6=CC(=O)OC6)[C@@H](OC(C)=O)C[C@]5(O)C4CC[C@@H]3C2)OC(C)[C@H]1O` (stereo not given in full), which Potency [2] is on record?
A: The Potency was “inactive”.

Q: Which Potency [1] does the source give for `N#Cc1c(-c2ccc([N+](=O)[O-])o2)no[n+]1[O-]` here?
A: Its Potency is 2.82 µM (active).

Q: What about the Potency [2] of the same molecule?
A: Its Potency is 10.1 µM (active).

Q: And the Potency [3]?
A: The Potency was 3.16 µM (active).

Q: What about the Potency [6] of the same molecule?
A: The Potency was 7.94 µM (active).

Q: What about the Potency [4] of the same molecule?
A: Its Potency is 15.8 µM (active).

Q: What about the Potency [7] of the same molecule?
A: The Potency was 2.25 µM (active).

Q: Which results are given for `CN1C(=O)CCS(=O)(=O)C1c1ccc(Cl)cc1` (stereo not given)?
A: Potency [8]: inactive; Potency [9]: inactive; viability [10]: 123%; Potency [11]: inactive; Potency [12]: inactive; Potency [13]: inactive; Potency [14]: inactive; Potency [15]: inactive

Q: Which Potency [1] does the source give for `CCOc1ccc(CCNC(=O)c2cc3cccnc3n2Cc2cccc(C)n2)cc1OCC` here?
A: Its Potency is “inactive”.

Q: What about the Potency [3] of the same molecule?
A: The Potency was “inactive”.

Q: And the activity change, negative = inhibition [6]?
A: The activity change, negative = inhibition was -11.9% [at 0.022 µM].

Q: And the Potency [5]?
A: The Potency was “inactive”.

Q: With `Oc1ccc(C2=CCNCC2)cc1O` as the molecule, how does the Potency [2] read?
A: The Potency was “inactive”.

Q: What does the source list for `Cc1cccc(C)c1NC1=NCCCS1`?
A: Potency [8]: inactive; Potency [9]: inactive

Q: For `NC(N)=Nc1ccc2[nH]c3c(c2c1)C[C@@]1(O)C2Cc4ccc(O)c5c4[C@@]1(CCN2CC1CC1)[C@H]3O5`, which Potency [2] is on record?
A: The Potency was “inactive”.

Q: What does the source list for `N#Cc1ccc(N2CCN(C(=O)COc3ccc4[nH]cc(CCN)c4c3)CC2)cc1`?
A: Potency [1]: inactive; Potency [3]: inactive; Potency [9]: inactive; Potency [7]: inactive

Q: With `Ic1ccccc1CNC1C2CCN(CC2)C1C(c1ccccc1)c1ccccc1` (stereo not given) as the molecule, how does the Potency [8] read?
A: Its Potency is “inactive”.

Q: What about the Potency [9] of the same molecule?
A: The Potency was “inactive”.

Q: With `CC(=O)c1cccc(N=[N+]=[N-])c1` as the molecule, how does the Potency [2] read?
A: Its Potency is “inactive”.

Q: With `C[C@@H]1Cc2c(Cl)cc(C(=O)N[C@@H](Cc3ccccc3)C(=O)O)c(O)c2C(=O)O1` as the molecule, how does the Potency [1] read?
A: Its Potency is “inactive”.

Q: And the Potency [2]?
A: The Potency was “inactive”.

Q: And the Potency [3]?
A: Its Potency is “inactive”.

Q: And the Potency [4]?
A: The Potency was “inactive”.

Q: And the Potency [5]?
A: The Potency was “inactive”.

Q: Which Potency [8] does the source give for `Oc1ccc2c3c1O[C@H]1c4[nH]c5c(c4C[C@@]4(O)[C@@H](C2)N(CC2CC2)CC[C@]314)C[C@@]1(O)[C@H]2Cc3ccc(O)c4c3[C@@]1(CCN2CC1CC1)[C@H]5O4` here?
A: Its Potency is “inactive”.

Q: What about the Potency [9] of the same molecule?
A: The Potency was “inactive”.

Q: For `N#Cc1c(-c2cc(F)cc(-c3no[n+]([O-])c3C#N)c2)no[n+]1[O-]`, which Potency [1] is on record?
A: The Potency was 0.357 µM (active).

Q: What about the Potency [4] of the same molecule?
A: The Potency was 1.59 µM (active).

Q: And the Potency [7]?
A: Its Potency is 11.3 µM (active).

Q: Which results are given for `Cc1ccc(S(=O)(=O)N[C@@H](CCCCN)C(=O)CCl)cc1`?
A: Potency [1]: inactive; Potency [2]: inactive; Potency [6]: inactive; Potency [4]: 12.7 µM (active)
